MCF10A rerep: A quantitative high throughput screen for small molecules that induce DNA re-replication in MCF 10a normal breast cells. MCF 10A DNA re-replication, Hoechst nuclear intensity, 48 h. Potency, µM (titrated, usually from 46.1 µM), for the others: at the highest dose activity, positive = re-replication, hits mostly activators. actives 2.9% (n = 350,000). AID 624296, 2012; also: potency is read from the fitted curve at half-maximal effect; % of control where 0% means no effect; nearly all actives have a fitted effect of over 50% in size
DRD3 agonist: qHTS of D3 Dopamine Receptor Agonist: qHTS; D(3) dopamine receptor (Homo sapiens), P35462; D3R DiscoveRx beta-arrestin cells, luminescence, 90 min; max activation, %; actives 0.58% (n = 410,000); in the data active = max activation above about 30%; also: 0% is about no effect
Target sequence (P35462 whole entry, looked up): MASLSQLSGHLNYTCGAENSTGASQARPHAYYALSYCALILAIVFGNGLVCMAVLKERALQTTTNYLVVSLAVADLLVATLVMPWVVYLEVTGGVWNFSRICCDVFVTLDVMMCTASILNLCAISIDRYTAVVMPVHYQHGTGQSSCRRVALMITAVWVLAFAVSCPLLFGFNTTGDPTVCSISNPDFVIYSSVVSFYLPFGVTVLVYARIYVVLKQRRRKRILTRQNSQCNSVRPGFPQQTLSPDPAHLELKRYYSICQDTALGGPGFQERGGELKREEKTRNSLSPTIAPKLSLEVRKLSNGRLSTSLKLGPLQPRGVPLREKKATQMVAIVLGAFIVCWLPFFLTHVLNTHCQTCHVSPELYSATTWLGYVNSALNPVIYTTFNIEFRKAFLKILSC
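Agonist-mode cell screen: cells plated at 1500/well and incubated overnight at 37 °C, then exposed to library compounds for 90 min at 37 °C. Detection reagent was added for 30–60 min at room temperature, and luminescence was read.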
SW480 rereplic: A quantitative high throughput screen for small molecules that induce DNA re-replication in SW480 colon adenocarcinoma cells; SW480 DNA re-replication, Hoechst DNA content imaging, 48 h; Potency, µM (titrated, usually from 46.1 µM), for the others: at the highest dose re-replication activation, hits mostly activators; actives 1.8% (n = 340,000); AID 624297, 2012; also: potency is read from the fitted curve at half-maximal effect; % of control where 0% means no effect; nearly all actives have a fitted effect of over 55% in size
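Quantitative HTS format with DMSO vehicle controls; 48 hr drug incubation at 37 C, then 40 min Hoechst staining and scanning imager measurement at 405 nm excitation.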
KB-3-1 cytotox: qHTS assay for MDR1-selective chemotherapeutics: Primary screen using the parental adenocarcinoma cell KB-3-1; KB-3-1 viability, CellTiter-Glo ATP luminescence, 72 h; actives 1.4% (n = 400,000); Potency, µM (top dose mostly 46.1 µM), most hits filed as cytotoxic; also: potency is read from the fitted curve at half-maximal effect; % is scaled to controls: 0 for no effect and ±100 for the full control effect; nearly all actives have a fitted effect of over 60% in size
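Cytotoxicity measured as CellTiter-Glo luminescence after 72 h at 37 C. Compound titrations were pinned onto drug-naive KB-3-1 parental adenocarcinoma cells grown in DMEM with 10% FBS, and normalized data fitted to concentration-response curves.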
DRD3 antagonist: qHTS of D3 Dopamine Receptor Antagonist: qHTS | D(3) dopamine receptor (Homo sapiens), P35462 | D3R cells, DiscoveRx beta-arrestin luminescence, antagonist mode; active compounds read low | max response, negative = inhibition, % | actives 2.5% (n = 360,000) | AID 652054, 2013; in the data active = max response below about -50%; inconclusive = no clear call, values can overlap the other calls; also: % is scaled to controls: 0 for no effect and ±100 for the full control effect
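Cells expressing the human receptor were seeded at 1500 cells/well, incubated overnight at 37 degrees C in 5% CO2, then exposed to library compounds with dopamine controls for 90 minutes at 37 degrees C before luminescent detection.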
KB-V1 MDR tox: qHTS assay for MDR1-selective chemotherapeutics: Primary screen using the drug-selected MDR subline cells KB-V1. KB-V1 MDR cells viability, CellTiter-Glo, 72 h. actives 3.4% (n = 400,000). Potency, µM (highest dose often 46.1 µM), actives largely listed as cytotoxic; also: potency is read from the fitted curve at half-maximal effect; % is scaled to controls: 0 for no effect and ±100 for the full control effect; nearly all actives have a fitted effect of over 60% in size
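KB-V1 cells (P-gp-expressing MDR subline of KB-3-1) in phenol-red-free DMEM with 10% FBS were exposed to library compounds over a concentration series for 72 h at 37 degrees C. Viability read by CellTiter-Glo luminescence; concentration-effect curves fitted after normalization.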
Active calls of the source: *; i = inactive; ? = inconclusive; . = no result given; [ ] = dose if it differs, or a comment. In the library only some 8.9% were active in any assay of this set; here they are far more common. Unless noted, calls follow the shape of the dose curve; as a rule, active = well fitted curve in the direction sought with a large enough effect; inconclusive = small, poorly fitted or top-dose-only effect, or another doubt; inactive = no such curve, though single readings can be large; an effect the other way counts as inactive or inconclusive.

SMILES | MCF10A rerep | DRD3 agonist | SW480 rereplic | KB-3-1 cytotox | DRD3 antagonist | KB-V1 MDR tox
O=C(Nc1ccc(Cl)cc1)C1CCCN(c2ncnc3c2nc2n3CCCCC2)C1 (stereo not drawn) | 16.4µM* | 10.5 | 4.0% | ? | -13.6 | i
COc1ccc(-c2nnc(-c3ccccc3)o2)cc1OC | -1.3% | -0.5 | -1.3% | i | -8.3 | i
O=C(c1cccc(F)c1)N1CCN(C2CCCCC2)CC1 | -22.2% | -17.0 | 2.6% | i | -28.0 | i
CCN(C(=O)CSc1nc2nc(C)cc(C)n2n1)c1ccccc1 | 1.1% | 0.9 | 0.9% | i | -13.1 | ?
Cc1cc(=O)n2c(sc3ccccc32)c1C#N | ? | -5.6 | 23.1µM* | i | -10.8 | i
COCCn1c(SCC(=O)Nc2ccccc2OC)nc2ccccc2c1=O | -42.3%[9.22 µM] | 12.8 | -25.2% | i | 15.7 | i
Oc1ccccc1CNc1nc2ccccc2n1CCN1CCCCC1 | 11.2% | -13.4 | -5.6% | i | -74.2* | i
CCOc1ccc(NC(=O)Cn2c(=O)n(-c3cccc(Cl)c3)c(=O)c3c2c2cc(C)ccc2n3C)cc1 | . | 7.5 | . | i | . | ?
CN(C(=O)c1cccc(NC(=O)Cc2ccc(NC(=O)C3CCCN(C(=O)C4CC4)C3)cc2)c1)C1CCCCC1 (stereo not drawn) | 10.4% | -22.0 | 2.59µM* | i | 21.9 | i
Cc1[nH]c2ccc(-c3nnc(SCC(=O)c4ccc(F)cc4)o3)cc2c1C | -14.4% | -4.1 | 6.9% | i | 37.8 | i
Cc1ccc(S(=O)(=O)c2ccc([N+](=O)[O-])cn2)cc1 | ? | -31.1 | 8.4% | 6.51µM* | -75.4* | 9.2µM*
COc1ccc(-c2sc3ccc(OC)cc3c2C#Cc2cncn2C)cc1 | ? | 34.3* | -0.5% | ? | 120.0 | ?
CC(C)Oc1ccc(CNC(=O)C2CCCCN2S(=O)(=O)c2ccc(F)cc2)cc1 (stereo not drawn) | . | -7.3 | . | ? | . | i
CCn1c(SCC(=O)N2CCN(c3ccc(F)cc3)CC2)nc2ccccc2c1=O | -13.6% | -2.6 | -5.6% | i | 24.4 | ?
O=C(CN1CCCC1)N1c2ccccc2Sc2ccc(C(F)(F)F)cc21 | ? | -20.9 | -8.0% | i | -18.0 | ?
CCCCCC1Nc2cc(C(F)(F)F)c(S(N)(=O)=O)cc2S(=O)(=O)N1 (stereo not drawn) | . | -0.3 | . | . | . | .
O=C(CSC1=NNC(c2ccccn2)S1)Nc1ccccc1 (stereo not drawn) | ? | 5.8 | 16.4µM* | i | 6.4 | i
Cc1ccc(-n2c(-c3ccccc3)c[n+]3c2CCc2ccccc2-3)c(C)c1 | 21.8% | -2.2 | 25.8% | 4.61µM* | -6.3 | i
CN1CCCN(S(=O)(=O)c2cccc(C(F)(F)F)c2)c2nc3ccccc3nc21 | 20.6µM* | -8.7 | ? | i | -5.0 | i
CC[n+]1c(C=C2C=C(C)OC(C)=C2)sc2ccccc21 | ? | 1.3 | 18.4µM* | ? | -0.8 | ?
Cc1cc(C)nc(NN=CC2=C(N3CCOCC3)/C(=C/c3ccc(Cl)cc3)CC2)n1 | ? | -6.8 | 20.6µM* | i | ? | i
CC(C)c1ccc2oc(-c3ccc(NC(=O)c4cccc(Br)c4)cc3)nc2c1 | . | 1.8 | . | i | . | i
Cc1ccc(-c2cc(C(=O)NNC(=O)c3csc(N4CCOCC4)n3)c3ccccc3n2)cc1 | 1.4% | 2.3 | 5.6% | i | 19.7 | i
CCN(c1ccc(NC(=O)COC(=O)C(C)N=C2NS(=O)(=O)c3ccccc32)cc1)C(C)C (stereo not drawn) | -12.9% | -5.4 | -71.8% | i | 10.2 | ?
Cc1ccc(C2=CC(c3ccccc3)n3ncnc3N2)c(C)c1 (stereo not drawn) | 9.4% | 6.8 | -11.4% | i | -10.0 | i
SMILES | MCF10A rerep | DRD3 agonist | SW480 rereplic | KB-3-1 cytotox | DRD3 antagonist | KB-V1 MDR tox
O=C(CCN1CCN(c2ccccc2F)CC1)Nc1ccc2c(c1)OCO2 | -6.0% | 40.4* | -1.1% | i | 314.3 | ?
Cc1cc(C)c2sc(NNC(=O)c3ccc(S(=O)(=O)N4CCc5ccccc5C4)cc3)nc2c1 | ? | 26.7 | 5.17µM* | ? | 32.9 | i
CCOC(=O)C1CCCN(Cc2ccc(OC)c(OCc3ccccc3)c2)C1 (stereo not drawn) | ? | -27.6 | -16.3% | i | -83.8* | i
COc1ccc(OC(C)C(=O)NCc2nc(-c3ccc(Cl)cc3)no2)cc1 (stereo not drawn) | . | -3.3 | . | i | . | ?
CCCN(CC(=O)Nc1ccccc1C)C(=O)c1ccc(N2CCCC2=O)cc1 | 8.4% | 1.3 | 0.5% | i | 24.7 | i
COCCNC(=O)C1(C)CCN(Cc2ccc3ccccc3c2Br)C1 (stereo not drawn) | . | -12.7 | . | i | 106.2 | i
O=C(NCc1ccc(Cl)cc1)c1ccc(Cn2cc(C(F)(F)F)ccc2=O)cc1 | 17.8% | -2.2 | -4.6% | i | ? | 16.4µM*
Cc1cccc(COc2ccc(/C=N/NC(=O)c3nnn(-c4nonc4N)c3COc3ccc(F)cc3)cc2)c1 | 14.6µM* | 7.0 | ? | ? | 13.3 | i
C=Cc1ccc(Cn2c(C)c(C(=O)NCc3ccc4c(c3)OCCO4)sc2=O)cc1 | . | -9.6 | . | ? | ? | 9.2µM*
CCN(CC)CCn1c(C)nc2c(sc3nc4c(cc32)COC(C)(C)C4)c1=O | 3.1% | -14.9 | -5.5% | i | -4.3 | i
COc1ccccc1CNC(=O)Cn1c(=O)oc2cc(S(=O)(=O)N3CCC(C)CC3)ccc21 | . | -23.3 | . | 18.4µM* | . | i
COc1cccc(Nc2nc(N)nc(-c3oc4ccccc4c3C)n2)c1 | 7.31µM* | 4.4 | 13µM* | ? | 23.2 | 4.61µM*
Cc1ccc2nc(N3CC(=O)Nc4ccccc43)nc(-c3ccccc3)c2c1 | 3.26µM* | 0.2 | 18.4µM* | i | 15.3 | ?
Cc1cc2cc(CN(Cc3cccs3)C(c3nnnn3C(C)(C)C)C(C)C)c3nnnn3c2cc1C (stereo not drawn) | 1.5% | 12.0 | -2.6% | i | 42.2 | 1.84µM*
Cc1cc(-c2nnc3n2CCCCC3)c(C)n1-c1ccccc1 | 26.7% | -2.3 | -1.6% | ? | 22.6 | 20.6µM*
CCOCCc1nnc(NC(=O)C(=O)c2cc(C)n(-c3ccc(C)c(C)c3)c2C)s1 | . | 1.6 | . | i | . | i
COc1ccc(S(=O)(=O)N(CC(=O)Nc2cccc(C)c2)c2ccc(C)cc2)cc1OC | . | 6.5 | . | i | . | ?
O=C(Nc1cccc2c1CCCC2)c1ccc(Cl)c([N+](=O)[O-])c1 | ? | -13.3 | ? | ? | 16.8 | ?
CC(C)NC(=O)Nc1nnc([C@@H]2C[C@H](O)[C@@H](CO)O2)s1 | . | 38.4* | . | i | -20.3 | i

Source: PubChem BioAssay (National Center for Advancing Translational Sciences (NCATS))
